A short description of assay [1]: sensitizers of A549 cells to miR-34 induction, primary screen, imaging, A549 dox-inducible miR-34, nuclei and caspase counts (AID 1347080). Also: test concentration not given here. As to conditions: A549 miR-34 inducible, Hoechst nuclei count, 48 h.
Assay [2] can be described thus: survival rescue of mitochondrial mutant cells in low glucose, primary screen, MELAS cybrids, Rieske KO mouse fibroblasts, CellTiter-Glo (AID 1508586;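 active = mean z-score across replicates of 1.96 or higher in either the MELAS or the Rieske mutant cell line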;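 also: test concentration not given here; z relative to plate mean and SD of compound and empty wells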). For orientation: In ATP-based viability assays light output follows the ATP content of the culture.
Assay [3] in a line: viability rescue of complex I mutant cybrids, primary screen, cell-based, galactose medium, ATP luminescence (AID 1645843;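 active = z-score of at least 1.8 in each of two replicates, scored against plate mean and spread of sample wells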;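 also: positive z means more ATP and so rescue of galactose-driven cybrid death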). As to conditions: complex I mutant cybrid cells, 72 h, stronger effect = higher value.
Setting [4] is: stronger effect = lower value, cell number ratio, induced over uninduced.
The mark [5] stands for this setting: measured here: relative caspase fold change +Dox/-Dox.
Setting [6] is: measured here: total cells with miR-34 induction, stronger effect = lower value.
Setting [7] is: measured here: total cells without miR-34 induction.
[8] abbreviates: MELAS cybrid survival, CellTiter-Glo 48 h, stronger effect = higher value.
Setting [9] is: Rieske KO mouse fibroblast survival, CellTiter-Glo 72 h.

Each structure is given as a SMILES string. “And” between values parts separate entries of the source, which are not always exact repeats. Identical values can stand only once. The source made the active and inactive calls.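 The calls were made as follows, unless noted: active = compounds whose cell count with miR-34 switched on is under 0.7 times the count with it off; inactive = the rest.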

For `CN(C)Cc1cn(CC2CCN(C(=O)c3ccc4c(c3)OCO4)CC2)nn1`, the fold change in assay [1] (setting [4]) was 0.896 (inactive); in assay [1] (setting [5]) it was 1.18. Moreover, the cell count in assay [1] (setting [6]) was 9300; in assay [1] (setting [7]), 10400. The z-score in assay [2] (setting [8]) is -0.121 (inactive); in assay [2] (setting [9]), -0.477; in assay [3], -0.48 (inactive).
Take `O=C(O)CN(CCO)CCO`: the fold change in assay [1] (setting [4]) is 0.873 (inactive); in assay [1] (setting [5]) it was 0.542. Further, the cell count stood at 8460 in assay [1] (setting [6]) and 9690 in assay [1] (setting [7]). For the same compound, the z-score is -0.0565 (inactive) in assay [2] (setting [8]), -0.265 in assay [2] (setting [9]) and 0.37 (inactive) in assay [3].
For the compound `Nc1nc2ccccc2c(=O)[nH]1`, the figures for the fold change in assay [1] (setting [4]) and in assay [1] (setting [5]) were 0.901 (inactive) and 0.247, respectively. In addition, the cell count in assay [1] (setting [6]) is 8880; in assay [1] (setting [7]) it was 9860. Besides, the results for the z-score in assay [2] (setting [8]), in assay [2] (setting [9]) and in assay [3] were 0.855 (inactive), -0.798 and 0.65 (inactive), respectively.
As for `CCOc1cc(CC(=O)NC(CC(C)C)c2ccccc2N2CCCCC2)ccc1C(=O)O` (stereo not drawn), the fold change is 0.993 (inactive) and 0.919 (inactive) in assay [1] (setting [4]); 2 and 0.721 in assay [1] (setting [5]). In addition, the cell count was 8780 and 7660 in assay [1] (setting [6]); 8840 and 8340 in assay [1] (setting [7]). The figures for the z-score in assay [2] (setting [8]), in assay [2] (setting [9]) and in assay [3] were -0.382 (inactive), 0.561 and 1.65 (inactive), respectively.
Turning to `Cc1ccc(Sc2cccc3nc(N)nc(N)c23)cc1`, the fold change in assay [1] (setting [4]) is 1.07 (inactive); in assay [1] (setting [5]), 0.775. Further, the cell count is 3810 in assay [1] (setting [6]) and 3570 in assay [1] (setting [7]). Further, the z-score in assay [2] (setting [8]) was 0.0344 (inactive); in assay [2] (setting [9]) it was 0.646; in assay [3] it was -2.52 (inactive).
On to `Cc1nn(C)cc1-c1ccnc(N2CCCN(c3ccc(F)cc3)CC2)n1`, for which the values for the fold change in assay [1] (setting [4]) and in assay [1] (setting [5]) were 0.74 (inactive) and 1.79, respectively. Besides, the cell count worked out at 3170 in assay [1] (setting [6]) and 4290 in assay [1] (setting [7]). In addition, the z-score is -0.739 in assay [2] (setting [8]), 2.39 in assay [2] (setting [9]) and 0.77 (inactive) in assay [3].
Turning to `c1ccc(-c2ncc(-c3ccn[nH]3)s2)cc1`, the fold change in assay [1] (setting [4]) is 0.881 (inactive); in assay [1] (setting [5]), 0.808. In addition, the cell count came to 8010 in assay [1] (setting [6]) and 9090 in assay [1] (setting [7]). The values for the z-score in assay [2] (setting [8]), in assay [2] (setting [9]) and in assay [3] were 2.65 (active), -0.462 and -0.185 (inactive), respectively.
Consider `Cn1nc(NC(=O)Cn2cc(-c3nccc4occc34)cn2)c2ccccc21`, for which the results for the fold change in assay [1] (setting [4]) and in assay [1] (setting [5]) were 0.83 (inactive) and 2.06, respectively. Further, the cell count came out at 7280 in assay [1] (setting [6]) and 8770 in assay [1] (setting [7]). In addition, the z-score in assay [2] (setting [8]) is 0.277 (inactive); in assay [2] (setting [9]) it was -0.242; in assay [3] it was -0.345 (inactive).
For the compound `Cc1cccc(C)c1OCC(=O)O`, the values for the fold change in assay [1] (setting [4]) and in assay [1] (setting [5]) were 0.919 (inactive) and 0.272, respectively. Further, the cell count in assay [1] (setting [6]) came to 8740; in assay [1] (setting [7]), 9510. Moreover, the z-score in assay [2] (setting [8]) is 0.26 (inactive); in assay [2] (setting [9]), 0.0496; in assay [3], 0.75 (inactive).
Turning to `COC1C=CO[C@@]2(C)Oc3c(C)c(O)c4c(O)c(c5c(c4c3C2=O)NC2(CCN(CC(C)C)CC2)N=5)=NC(=O)C(C)=CC=CC(C)C(O)C(C)C(O)C(C)C(OC(C)=O)C1C` (stereo partly drawn), the fold change in assay [1] (setting [4]) is 0.889 (inactive) and 0.859 (inactive); in assay [1] (setting [5]), 1.03 and 1.09. In addition, the cell count in assay [1] (setting [6]) was 7260 and 7580; in assay [1] (setting [7]), 8160 and 8820. Further, the z-score in assay [2] (setting [8]) is -0.0325 (inactive); in assay [2] (setting [9]), 0.718; in assay [3] it was 1.02 (inactive).
On to `Cc1ccc(-c2ncnc3scc(C)c23)c2cccnc12`, for which the fold change in assay [1] (setting [4]) was 0.907 (inactive); in assay [1] (setting [5]) it was 1.31. Besides, the figures for the cell count in assay [1] (setting [6]) and in assay [1] (setting [7]) were 8040 and 8860, respectively. The values for the z-score in assay [2] (setting [8]), in assay [2] (setting [9]) and in assay [3] were -0.0169 (inactive), -0.263 and -0.425 (inactive), respectively.
As to `Cc1cc(NC(=O)Cn2ccc(-c3ncnn3C)n2)n(C2CCCCC2)n1`, the values for the fold change in assay [1] (setting [4]) and in assay [1] (setting [5]) were 0.953 (inactive) and 1.19, respectively. For the same compound, the values for the cell count in assay [1] (setting [6]) and in assay [1] (setting [7]) were 9860 and 10400, respectively. Also, the values for the z-score in assay [2] (setting [8]), in assay [2] (setting [9]) and in assay [3] were 0.129 (inactive), -0.435 and -0.55 (inactive), respectively.
With `CN1CCN(Cc2cccc(Oc3ccccc3)c2)CC1CCO` (stereo not drawn), the results for the fold change in assay [1] (setting [4]) and in assay [1] (setting [5]) were 0.916 (inactive) and 1.42, respectively. For the same compound, the cell count in assay [1] (setting [6]) stood at 8810; in assay [1] (setting [7]), 9620. The z-score in assay [2] (setting [8]) was -0.228 (inactive); in assay [2] (setting [9]), -0.0315; in assay [3] it was -0.55 (inactive).
For `CCn1ncc(NC(=O)Cn2nc(C)c(-c3cccc(C(C)=O)c3)c2C)n1`, the fold change in assay [1] (setting [4]) was 0.83 (inactive); in assay [1] (setting [5]), 2.28. The results for the cell count in assay [1] (setting [6]) and in assay [1] (setting [7]) were 2420 and 2910, respectively. The z-score is -0.514 (inactive) in assay [2] (setting [8]), -0.567 in assay [2] (setting [9]) and -0.465 (inactive) in assay [3].
For the compound `Cc1cc(-c2cnn(C)c2)nc(N)n1`, the figures for the fold change in assay [1] (setting [4]) and in assay [1] (setting [5]) were 0.853 (inactive) and 1.79, respectively. Further, the cell count is 8800 in assay [1] (setting [6]) and 10300 in assay [1] (setting [7]). Besides, the results for the z-score in assay [2] (setting [8]), in assay [2] (setting [9]) and in assay [3] were -0.132 (inactive), -0.642 and -0.56 (inactive), respectively.
`CC(=O)C=Cc1cn(C)c2ccccc12`: the fold change was 0.824 (inactive) in assay [1] (setting [4]) and 0.579 in assay [1] (setting [5]). Moreover, the results for the cell count in assay [1] (setting [6]) and in assay [1] (setting [7]) were 7690 and 9340, respectively. Moreover, the z-score in assay [2] (setting [8]) is 1.15 (inactive); in assay [2] (setting [9]), 0.123; in assay [3], 0.49 (inactive).
For `CS(=O)(=O)c1ccc(C(=N)N)cc1`, the results for the fold change in assay [1] (setting [4]) and in assay [1] (setting [5]) were 0.887 (inactive) and 0.391, respectively. Also, the cell count is 8670 in assay [1] (setting [6]) and 9770 in assay [1] (setting [7]). The z-score in assay [2] (setting [8]) was 0.807 (inactive); in assay [2] (setting [9]), -0.298; in assay [3] it was 0.2 (inactive).
Consider `CCSCCNc1nccc(-c2cn(C)nc2C)n1`, for which the figures for the fold change in assay [1] (setting [4]) and in assay [1] (setting [5]) were 0.861 (inactive) and 2.06, respectively. The cell count in assay [1] (setting [6]) was determined as 8420; in assay [1] (setting [7]) it was 9770. For the same compound, the figures for the z-score in assay [2] (setting [8]), in assay [2] (setting [9]) and in assay [3] were -0.242 (inactive), 0.458 and -0.585 (inactive), respectively.
`Cc1ncsc1-c1ccn(CC(=O)Nc2ccnn2C2CCCCC2)n1`: the figures for the fold change in assay [1] (setting [4]) and in assay [1] (setting [5]) were 0.823 (inactive) and 0.676, respectively. The cell count was found to be 7140 in assay [1] (setting [6]) and 8680 in assay [1] (setting [7]). The figures for the z-score in assay [2] (setting [8]), in assay [2] (setting [9]) and in assay [3] were -0.424 (inactive), 0.121 and -0.57 (inactive), respectively.

The record behind these values is PubChem BioAssay.
